# POLB inh = DNA polymerase beta (human) inhibition; P06746; Pol beta primer extension/strand displacement, fluorescence kinetic; Potency, µM (doses to about 114 µM), for inactives: top-dose activity change, negative = inhibition, actives largely listed as inhibitors; hit rate 1.3% among 340,000; AID 485314; note: % is set by controls: 0 for no effect and ±100 for the full control effect
#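 Preincubation: enzyme (10 nM) with compound, 15 min, RT. Reaction: substrate added to 50 nM final. Reads: 0 and 10 min. Analysis: normalized, Hill fit.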
# FEN1 inhibitor = inhibitors of human flap endonuclease 1. Potency, µM (series often up to 114 µM), inactives show at the highest dose activity change, negative = inhibition, hits mostly inhibitors. Recombinant FEN1 flap cleavage, fluorescence, 15 min. hit rate 0.35% among 390,000. AID 588795. P39748; note: % is set by controls: 0 for no effect and ±100 for the full control effect; nearly all actives have a fitted effect of over 65% in size
#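 Nuclease activity of 10 nM FEN1 was measured after 15 min of room-temperature exposure to titrated compounds, by adding 50 nM flap substrate and reading plates at 0 and 15 min.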
# POLK inh = DNA polymerase kappa (human) inhibition. Q9UBT6. purified Pol kappa, fluorescent DNA synthesis assay, 10 min. Potency, µM (series often up to 107 µM), for inactives: at the top dose activity, negative = inhibition, usual class: inhibitors. hit rate 0.53% among 400,000. AID 588579; note: % is set by controls: 0 for no effect and ±100 for the full control effect
# Target sequence (Q9UBT6 whole entry, looked up): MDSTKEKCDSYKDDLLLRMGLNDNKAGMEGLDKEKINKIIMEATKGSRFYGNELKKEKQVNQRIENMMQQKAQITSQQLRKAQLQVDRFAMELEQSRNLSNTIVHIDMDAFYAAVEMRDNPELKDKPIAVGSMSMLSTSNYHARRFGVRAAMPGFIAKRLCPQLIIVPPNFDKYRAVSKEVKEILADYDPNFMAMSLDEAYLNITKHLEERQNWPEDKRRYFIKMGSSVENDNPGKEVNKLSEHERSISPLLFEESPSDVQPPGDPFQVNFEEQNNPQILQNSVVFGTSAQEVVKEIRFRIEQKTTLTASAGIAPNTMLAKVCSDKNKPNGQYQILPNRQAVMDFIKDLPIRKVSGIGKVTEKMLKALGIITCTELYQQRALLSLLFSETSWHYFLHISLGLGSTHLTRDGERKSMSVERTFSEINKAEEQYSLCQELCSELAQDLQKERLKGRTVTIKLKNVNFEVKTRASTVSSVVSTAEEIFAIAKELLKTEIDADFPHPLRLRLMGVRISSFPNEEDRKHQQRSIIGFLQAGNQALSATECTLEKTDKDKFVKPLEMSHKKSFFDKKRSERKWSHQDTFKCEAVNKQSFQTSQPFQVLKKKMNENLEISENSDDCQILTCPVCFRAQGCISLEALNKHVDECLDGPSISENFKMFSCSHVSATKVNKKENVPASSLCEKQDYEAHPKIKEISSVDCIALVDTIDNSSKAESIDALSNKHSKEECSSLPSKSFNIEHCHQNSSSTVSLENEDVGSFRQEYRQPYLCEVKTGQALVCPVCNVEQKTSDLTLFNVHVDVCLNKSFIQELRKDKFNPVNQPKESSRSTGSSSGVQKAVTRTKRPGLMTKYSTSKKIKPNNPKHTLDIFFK
#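 10 nM Pol kappa was preincubated with compounds for 15 min at room temperature. Reaction started with 50 nM (final) substrate. Fluorescence read kinetically at 0 and 10 min.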
# Pol eta inh = DNA polymerase eta (human) inhibition. recombinant Pol eta, fluorescent DNA replication assay. Potency, µM (series often up to 114 µM), for the others: at the top dose activity change, negative = inhibition, most hits filed as inhibitors. hit rate 1.2% among 390,000; note: % is set by controls: 0 for no effect and ±100 for the full control effect
#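 Fluorescent replication assay: 50 nM final substrate added after a 15 min room-temperature compound preincubation with 10 nM enzyme. Signal taken at 0 min and again at 10 min.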
# WRN inhibitor = WRN helicase (human) inhibition; WRN helicase unwinding, fluorescent forked duplex, kinetic; Potency, µM (series often up to 114 µM), without a hit: at the top dose activity change, negative = inhibition, most hits filed as inhibitors; hit rate 0.46% among 360,000; note: % is set by controls: 0 for no effect and ±100 for the full control effect; nearly all actives have a fitted effect of over 55% in size
#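 Primary qHTS, 1536-well format. 20 nM WRN + compound, 15 min RT; start with 100 nM forked fluorophore/quencher duplex, 2 mM ATP (final); kinetic read ex 525/em 598 nm.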
# POLI inh = inhibitors of human DNA polymerase iota; Q9UNA4; AID 588590; Pol iota fluorescent replication assay, 10 min; hit rate 1% among 390,000; Potency, µM (doses to about 115 µM), without a hit: top-dose activity, negative = inhibition, hits mostly inhibitors
#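 Fluorescent replication assay read twice, at 0 min and 10 min after adding 50 nM (final) substrate. Enzyme (10 nM) and compounds were first incubated 15 min at room temperature; enzyme-free buffer wells were negative controls.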
# Starred values were filed as active, the others as inactive; ? = inconclusive; nt = no result given; [ ] = remark or other dose. The list is not random: actives were taken first. Their share in the collection is about 2.4%. Calls come from the whole dose curve; as a rule, active = well fitted curve in the direction sought with a large enough effect; inconclusive = small, poorly fitted or top-dose-only effect, or another doubt; inactive = no such curve, though single readings can be large; an effect the other way counts as inactive or inconclusive. Potency is the fitted concentration of half-maximal effect.
SMILES,POLB inh,FEN1 inhibitor,POLK inh,Pol eta inh,WRN inhibitor,POLI inh
O=C(N/N=C/c1ccccn1)c1cc(-c2cccc3ccccc23)n[nH]1,0.9%,-5.7%,-2.1%,13.8%,0.7%,30.9%
CC1(OC(=O)C2CCCC2)C(=O)C=C2C=C(c3ccsc3)N(C3CCCC3)C=C2C1=O (configuration not stated),9.8%,3.2%,-4.1%,-1.5%,11.5%,?
CN(C)S(=O)(=O)c1cccc(-c2nn(-c3ccccc3)cc2/C=C2\SC(=S)NC2=O)c1,20µM*,?,?,14.1µM*,50.1µM*,?
COc1ccccc1N1CCN(C(=O)c2cnn(C(C)(C)C)c2C2CCN(C(=O)OC(C)(C)C)CC2)CC1,0.8%,-6.1%,-2.0%,-23.0%,nt,23.7%
O=C(O)C1CSC(c2ccco2)N1 (configuration not stated),8.91µM*,?,17.8µM*,10µM*,14.1µM*,?
CCOC(=O)C(CS)NCCN[C@@H](CS)C(=O)OCC (some centres not stated),nt,nt,-0.5%[19.4 µM],nt,nt,nt
CCN(c1ccccc1)S(=O)(=O)c1cc(NC(=O)CSc2n[nH]c(=O)[nH]c2=O)ccc1Cl,5.3%,-17.7%,-2.8%,-6.4%,-1.9%,-30.0%
CCc1ccccc1Nc1nc2cc(Cl)c(Cl)cc2nc1-n1nc(C)cc1C,-16.4%,-1.2%,-1.3%,-1.2%,nt,65.1%
CC(=O)Oc1cc(-c2coc3cc(OC(C)=O)c(OC(C)=O)c(OC(C)=O)c3c2=O)cc(OC(C)=O)c1OC(C)=O,nt,nt,0.355µM*,nt,nt,nt
O=C(Nc1cccc(C2=NCCN2)c1)Nc1cccc(C2=NCCN2)c1,nt,-13.3%,7.52µM*,22.4µM*,8.0%,10.3%
Cc1ccc(S(=O)(=O)N2CCN(c3nc(-n4ccnn4)nc4ccccc34)CC2)cc1,nt,-3.4%,7.1%,nt,nt,10.3%
Oc1ccccc1Oc1ncc(Br)c(Cl)n1,22.4µM*,-17.7%,-39.8%,-3.3%,-5.7%[11.6 µM],50.1µM*
COc1cc2c(NC3CCN(C)CC3)nc(N3CCCN(C)CC3)nc2cc1OCCOCCN(C)C,nt,28.2µM*,-15.5%,nt,nt,?
CCn1c(SCC(=O)N/N=C(\C)c2ccco2)nnc1-c1ccccc1,12.6%,-3.8%,5.4%,-6.3%,1.0%,13.1%
O=C(N=NC(=O)c1ccco1)c1ccc2c(O)n(N3C(=O)c4ccccc4C3=O)c(O)c2c1,44.7µM*,-8.9%,-14.8%,?,-11.1%,-12.7%
Cc1csc(SCC(=O)Nc2sc3c(c2C#N)CCC3)n1,20µM*,0.4%,-28.7%,?,-20.5%,?
Cc1ccc(NC(=O)CN2C(=O)S/C(=C\c3cc(C)n(-c4ccc(C(=O)O)cc4)c3C)C2=O)cc1,79.4µM*,?,-5.1%,79.4µM*,-10.5%,?
Cc1ccc(NC(=O)CN2C(=O)CCc3ccccc32)cc1C,22.4µM*,2.9%,-38.8%,0.4%,nt,?
CCCC[C@H]1C2=C3[C@@H](CC(C(=O)OC)=C[C@@H](C(=O)OC)[C@H]3C(C)(C)C2=O)n2c(=O)n(C)c(=O)n21,nt,-4.4%,18.5%,nt,nt,12.9%
COc1ccc(CCn2c(-n3nc(C)cc3C)nc3c2c(=O)[nH]c(=O)n3C)cc1,nt,0.7%,0.2%,-20.6%,79.4µM*,-3.5%
O=C(C[n+]1ccccc1Br)c1ccc(Cl)cc1,nt,-18.8%,-11.0%,nt,nt,-14.9%
COc1cc2c(cc1OC)C(c1ccccc1)=NCC2,28.5%,-3.3%,-6.0%,-5.7%,1.6%,157.1%
Cc1cccc(-n2c(C)cc(/C=C3/C(=N)N4C(c5ccccc5)=CSC4=NC3=O)c2C)c1,-20.4%,-8.6%,-9.4%,-9.8%,-7.4%,5.1%
CCC(C)C(N)C(=O)NC(CC(N)=O)C(=O)NC(CC(C)C)C(=O)NC(CCCCN)C(=O)NC(C)C(=O)NC(CC(C)C)C(=O)NC(C)C(=O)NC(C)C(=O)NC(CC(C)C)C(=O)NC(C)C(=O)NC(CCCCN)C(=O)NC(CCCCN)C(=O)NC(C(=O)NC(CC(C)C)C(N)=O)C(C)CC (configuration not stated),nt,nt,-8.2%[60.1 µM],nt,nt,nt
O=C(O)c1cccc2c1C(=O)c1ccc(-c3ccc(F)cc3OCc3ccccc3)cc1S2(=O)=O,nt,-14.8%,-32.8%,79.4µM*,1.9%[11.6 µM],?
SMILES,POLB inh,FEN1 inhibitor,POLK inh,Pol eta inh,WRN inhibitor,POLI inh
Cc1ccccc1N=Cc1cc2c(cc1[N+](=O)[O-])OCO2,10.6%,-1.3%,-11.1%,-15.0%,-22.0%[57.1 µM],31.2%
CCOc1ccc(OCC)c(NC(=O)c2cc(-c3cccs3)nc3ccccc23)c1,1.7%,19.8%,?,-17.5%,nt,89.1µM*
Cc1ccc2oc(-c3ccc(C)c(NC(=O)COc4ccc(Cl)cc4)c3)nc2c1,nt,0.6%,9.9%,nt,nt,9.4%
Cc1ccc(C)c(N2CCN(S(=O)(=O)c3ccc4c(c3)CCN4C(=O)CCC(=O)O)CC2)c1,-27.5%,10.4%,-13.6%,7.0%,-3.8%,-5.3%
CCCCN(CC)C(=O)CCNS(=O)(=O)c1ccc2c(c1)c(=O)n(C)c(=O)n2C,3.7%,-5.2%,-10.8%,-15.6%,nt,49.4%
COc1cccc(N2CC(C(=O)Nc3nnc(SCCC4OCCO4)s3)CC2=O)c1 (configuration not stated),-10.3%,-3.2%,-19.0%,44.7µM*,7.1%[11.6 µM],?
COc1cc(C(=O)Nc2ccc(C)c(S(=O)(=O)N(C)C)c2)ccc1OCC(=O)N1CCOCC1,nt,1.5%,-9.0%,?,3.2%[11.6 µM],50.1µM*
Oc1c(/C=C/C=C/C=Nc2ccccc2)sc(=S)n1Cc1ccccc1,-57.9%,-16.2%,79.4µM*,?,-29.6%,25.1µM*
Cc1c(NC(=O)C(C)OC(=O)c2cccnc2)c(=O)n(-c2ccccc2)n1C (configuration not stated),6.0%,-7.4%,-6.2%,-5.7%,-0.4%,58.8%
Fc1ccc(-c2nc3ccccc3c3nc4ccccc4n23)cc1,0.6%,4.6%,1.3%,-8.3%,-6.6%,-0.5%
CC1S/C(=C(\C#N)C(=O)NCc2ccco2)N(Cc2ccco2)C1=O (configuration not stated),25.2%,-2.4%,89.1µM*,?,?,22.4µM*
COc1cccc(C(=O)c2cn(CC(=O)NCc3ccco3)c3nc(C)ccc3c2=O)c1,?,8.2%,89.1µM*,39.8µM*,?,22.4µM*
Cn1cnc([N+](=O)[O-])c1NC(C)(C)C,10.9%,3.5%,-3.2%,0.0%,2.0%,19.3%
O=C(CSc1nc2ccccc2c2nc3ccccc3n12)NCc1ccco1,8.91µM*,?,?,?,-24.3%,?
COC(CNC(=O)c1cccnc1)OC,34.4%,-2.0%,11.8%,-6.9%,9.3%,-15.7%
O=C(Nc1ccc(S(=O)(=O)Nc2ncccn2)cc1)C1=COCCO1,nt,-3.1%,-25.0%,?,-32.5%,50.1µM*
CCC1(c2ccc(OC)cc2)NC(=O)N(C)C1=O (configuration not stated),nt,nt,16.5%[60.1 µM],nt,nt,nt
